Bioassay records: PubChem BioAssay, NMMLSC
RGS7-Gao = RGS7-Galphao binding modulators, primary screen, biochemical, multiplexed bead flow cytometry. Guanine nucleotide-binding protein G(o) subunit alpha (Homo sapiens), P09471. actives lie on both sides. binding response (% of control), % at 10 µM. 0.35% of 220,000 active. AID 1439, 2008; in the data active means binding response below about 49% or above about 150%; inconclusive means no clear call, values can overlap the other calls; inactive means in between;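 further: fluorescent Galphao held in activated GDP-AlF4 state binding bead-coupled RGS7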
Target sequence (P09471 whole entry, looked up): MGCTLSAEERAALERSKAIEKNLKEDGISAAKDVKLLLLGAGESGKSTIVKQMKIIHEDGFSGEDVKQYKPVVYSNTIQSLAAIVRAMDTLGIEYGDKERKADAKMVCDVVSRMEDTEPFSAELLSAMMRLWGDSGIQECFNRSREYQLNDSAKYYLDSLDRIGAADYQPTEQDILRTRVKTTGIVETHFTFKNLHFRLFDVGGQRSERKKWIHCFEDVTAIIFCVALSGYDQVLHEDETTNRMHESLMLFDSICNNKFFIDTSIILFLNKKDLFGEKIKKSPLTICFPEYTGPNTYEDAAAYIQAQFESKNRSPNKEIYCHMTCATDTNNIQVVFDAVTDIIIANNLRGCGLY
GSH bead fluor = compound fluorescence on glutathione beads, profiling panel, artefact control, biophysical, 488/530 nm, flow cytometry | GSH beads flow cytometry, compound fluorescence 488/530 nm; stronger effect = higher value | 0.25% of 190,000 active | fluorescence (KMESF) at 10 µM; in the data active means fluorescence above about 89;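 further: glutathione beads carrying GST-tagged Bcl family fusion proteins plus one bare bead set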
RGS8-Gao reg = RGS8-Galphao binding modulators, primary screen, biochemical, multiplexed bead flow cytometry; actives lie on both sides; Guanine nucleotide-binding protein G(o) subunit alpha (Homo sapiens), P09471; 0.34% of 220,000 active; AID 1423, 2008; response (percent of control binding), % at 10 µM; in the data active means response below about 60% or above about 140%; inactive means in between;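 further: Galphao activated as the GDP aluminium fluoride complex binding bead-coupled RGS8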
Avidin bead fluor = green autofluorescence of compounds with avidin beads – biophysical, 488/530 nm, flow cytometry, artefact control, profiling panel | compound fluorescence 488/530 nm; stronger effect = higher value | fluorescence (KMESF) at 10 µM | 0.38% of 220,000 active; in the data active means fluorescence above about 47
RGS16-Gao HTS = modulators of RGS16 binding to Galphao, primary screen, biochemical, human proteins, multiplexed bead flow cytometry; Regulator of G-protein signaling 16 (Homo sapiens) + Guanine nucleotide-binding protein …; bead-based flow cytometry RGS16-Galphao binding, fluorescence; actives lie on both sides; binding response (% of control), % at 10 µM; 0.38% of 220,000 active;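 further: Galphao activated by GDP with aluminum fluoride before binding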
Target sequence (O15492 whole entry, looked up): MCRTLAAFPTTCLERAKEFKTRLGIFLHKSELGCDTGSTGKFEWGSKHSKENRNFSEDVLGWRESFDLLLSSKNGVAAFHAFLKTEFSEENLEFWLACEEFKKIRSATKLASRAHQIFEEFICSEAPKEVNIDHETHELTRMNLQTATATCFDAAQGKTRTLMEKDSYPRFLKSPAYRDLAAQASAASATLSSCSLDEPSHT
Target sequence (P09471 whole entry, looked up): as the sequence (P09471 whole entry, looked up) above
RGS4-Gao reg = modulators of RGS4 binding to Galphao, primary screen, biochemical, multiplexed bead flow cytometry; binding response (% of control), % at 10 µM; Guanine nucleotide-binding protein G(o) subunit alpha (Homo sapiens), P09471; actives lie on both sides; 0.33% of 220,000 active; AID 1415, 2008; in the data active means binding response below about 49% or above about 150%; inactive means in between;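 further: fluorescent Galphao activated with aluminum fluoride binding bead-coupled RGS4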
RGS-Gao = modulators of RGS–Galpha-o binding, primary screen, biochemical, multiplexed beads, flow cytometry, RGS4/7/8/16/19 | 99% of 1,600 active | multiplexed bead flow cytometry | RGS4–Galpha-o binding response, % at 10 µM | shares compounds with RGS16-Gao HTS;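 further: fluorescently labeled Galpha-o bound to GDP with aluminium fluoride binding biotinylated RGS beads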
Biotin-avidin = disruption of biotin probe capture by avidin, counter-screen for RGS protein interaction modulators, biochemical, flow cytometry, bead-based | streptavidin beads, fluorescein-biotin binding | inhibition, % at 10 µM | 1,700 tested, under 10 active | shares compounds with RGS16-Gao HTS;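 active means inhibition above 50%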;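 further: median green fluorescence of gated singlet beads compared with DMSO control wells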
RGS8-Gao confirm = RGS8-Galphao binding modulators, confirmation, biochemical, multiplexed bead flow cytometry, single concentration | shares compounds with RGS16-Gao HTS | bead-based flow cytometry RGS8-Galphao binding, fluorescence; actives lie on both sides | binding response (% of control), % at 10 µM | 3% of 1,700 active | AID 1836, 2009; in the data active means binding response below about 72% or above about 130%; inactive means in between;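 further: Galphao activated as GDP AlF4 complex before binding bead RGS8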
RGS7-Gao single = RGS7-Galphao binding modulators, confirmation, biochemical, multiplexed bead flow cytometry, single concentration; 7.8% of 1,700 active; response (percent of control binding), % at 10 µM; bead-based flow cytometry RGS7-Galphao binding; actives lie on both sides; shares compounds with RGS16-Gao HTS; in the data active means response below about 75% or above about 130%; inactive means in between;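 further: fluorescent Galphao activated with GDP and aluminum fluoride binding bead-coupled RGS7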
RGS16-Gao single = modulators of RGS16-Galphao protein binding, confirmation, biochemical, single concentration, multiplexed bead flow cytometry | bead-based flow cytometry; actives lie on both sides | shares compounds with RGS16-Gao HTS | response (% of control binding), % at 10 µM | 4% of 1,700 active; in the data active means response below about 74% or above about 130%; inactive means in between;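 further: Galphao activated as the GDP aluminium fluoride complex binding bead-coupled RGS16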
RGS4-Gao confirm = modulators of RGS4-Galphao protein binding, confirmation, biochemical, single concentration, multiplexed bead flow cytometry; actives lie on both sides; binding response (% of control), % at 10 µM; shares compounds with RGS16-Gao HTS; 4% of 1,700 active; in the data active means binding response below about 74% or above about 130%; inactive means in between
RGS19-Gao conf = regulators of RGS19-Galphao binding, confirmation, biochemical, single point, multiplexed bead flow cytometry; 5% of 1,700 active; shares compounds with RGS16-Gao HTS; bead-based flow cytometry RGS19-Galphao binding; actives lie on both sides; response (percent of control binding), % at 10 µM; in the data active means response below about 50% or above about 160%; inactive means in between
Large screens that a line does not name were inactive (follow-up assays come after a bar, where shown); [ ] = remark or other dose. The list is not random: actives were taken first. Their share in the collection is about 1.2%. Unless noted, how the calls were made is not given here.

Cc1cc(-c2n[nH]c(=S)n2/N=C/c2cc([N+](=O)[O-])ccc2Cl)n[nH]1	RGS16-Gao HTS -2.0 | RGS-Gao 83 | Biotin-avidin inactive | RGS8-Gao confirm inactive | RGS7-Gao single inactive | RGS16-Gao single inactive | RGS4-Gao confirm inactive | RGS19-Gao conf inactive
CC1(C)Cc2cccc(OCC(=O)Nc3cc(C(F)(F)F)ccc3N3CCOCC3)c2O1	RGS7-Gao 226[activator], Avidin bead fluor 141 | RGS-Gao 118 | Biotin-avidin inactive | RGS8-Gao confirm inactive | RGS7-Gao single inactive | RGS16-Gao single inactive | RGS4-Gao confirm inactive | RGS19-Gao conf inactive
CCOc1ccccc1N1CCN(Cc2c(C)n(C)n(-c3ccccc3)c2=O)CC1	RGS7-Gao inconclusive
CC(C)(C)Nc1nc(Oc2ccc(=O)n(-c3ccccc3)n2)nc(N2CCOCC2)n1	none (no result: RGS7-Gao, RGS8-Gao reg, Avidin bead fluor, RGS16-Gao HTS, RGS4-Gao reg) | Biotin-avidin inactive | RGS8-Gao confirm inactive | RGS7-Gao single inactive | RGS16-Gao single inactive | RGS4-Gao confirm inactive | RGS19-Gao conf inactive
Cc1cc(C)cc(NC(=S)NCc2ccc(S(N)(=O)=O)cc2)c1	none (no result: RGS7-Gao, Avidin bead fluor) | Biotin-avidin inactive | RGS8-Gao confirm inactive | RGS7-Gao single inactive | RGS16-Gao single inactive | RGS4-Gao confirm inactive | RGS19-Gao conf inactive
O=C(NCCSCc1ccc(Cl)cc1Cl)c1ccc(CN2CCOCC2)cc1	RGS7-Gao -2.0, RGS8-Gao reg 13, RGS16-Gao HTS -10, RGS4-Gao reg -21 | Biotin-avidin inactive | RGS8-Gao confirm inactive | RGS7-Gao single inactive | RGS16-Gao single inactive | RGS4-Gao confirm inactive | RGS19-Gao conf inactive
CC[C@H](CO)NCCN[C@H](CC)CO	none
CCOC(=O)/C(=C\c1cccc(O)c1)c1nc2sc(C)c(C)c2c(=O)[nH]1	none
Cc1[nH]c2ccc(F)cc2c1CCN(Cc1cccnc1)C(=S)Nc1cccc(F)c1	none
COc1ccc(OC)c(NS(=O)(=O)c2ccc(Cl)nc2)c1	none
Cc1nnc(NC(=O)c2ccc(C)c(S(=O)(=O)N3CCOCC3)c2)s1	none
COc1ccc(C(=O)/C=C/c2ccc(OC(=O)c3cc(OC)c(OC)c(OC)c3)cc2)cc1	RGS8-Gao reg 159[activator] | RGS-Gao 120 | Biotin-avidin inactive | RGS8-Gao confirm inactive | RGS7-Gao single inactive | RGS16-Gao single inactive | RGS4-Gao confirm inactive | RGS19-Gao conf inactive
O=C(Cc1ccccc1)Nn1c(O)c(/C=C2\C=Nc3ccccc32)sc1=S	RGS16-Gao HTS 262.2[activator] | RGS-Gao 98.8 | Biotin-avidin inactive | RGS8-Gao confirm inactive | RGS7-Gao single inactive | RGS16-Gao single inactive | RGS4-Gao confirm inactive | RGS19-Gao conf inactive
Cc1nc(SCc2nc3ccccc3[nH]2)c2oc3ccccc3c2n1	RGS7-Gao 166.7[activator], Avidin bead fluor 133 | RGS-Gao 128.0
CC(C)CC(NC(=O)C(NC(=O)C(Cc1ccc(OCc2ccccc2)cc1)NC(=O)OC(C)(C)C)C(C)C)C(N)=O (stereo not drawn)	RGS16-Gao HTS 183[activator] | RGS-Gao 104 | Biotin-avidin inactive | RGS8-Gao confirm inactive | RGS7-Gao single inactive | RGS16-Gao single inactive | RGS4-Gao confirm inactive | RGS19-Gao conf inactive
CC1(C)CC(=O)C(C=NCC(N)=O)=C(O)C1	RGS8-Gao reg 146[activator] | RGS-Gao 147
O=C(Nc1ccccn1)NC1CCS(=O)(=O)C1 (stereo not drawn)	RGS16-Gao HTS -92 | RGS-Gao 76 | Biotin-avidin inactive | RGS8-Gao confirm inactive | RGS7-Gao single inactive | RGS16-Gao single inactive | RGS4-Gao confirm inactive | RGS19-Gao conf inactive
Cc1cc(C)n(-c2nc3ccccc3c(=O)n2OCC(=O)N(C)C)n1	none
O=P(CCCCCCCCCP(=O)(c1ccccc1)c1ccccc1)(c1ccccc1)c1ccccc1	none
O=C(O)c1ccccc1Sc1ccccc1S(=O)(=O)NC1CCCCC1	RGS7-Gao inconclusive, RGS8-Gao reg 7.1, RGS16-Gao HTS -4.7, RGS4-Gao reg -10.8 (no result: GSH bead fluor) | Biotin-avidin inactive | RGS8-Gao confirm inactive | RGS7-Gao single inactive | RGS16-Gao single inactive | RGS4-Gao confirm inactive | RGS19-Gao conf inactive
COC(=O)C(F)(F)Sc1c(C)[nH]c2ccccc12	RGS7-Gao 157.8[activator], Avidin bead fluor 143 | RGS-Gao 118.8 | Biotin-avidin inactive | RGS8-Gao confirm inactive | RGS7-Gao single inactive | RGS16-Gao single inactive | RGS4-Gao confirm inactive | RGS19-Gao conf inactive
O=C(c1cc2cc([N+](=O)[O-])ccc2s1)N1CCOCC1	none
Nc1nc(SCC(=O)Nc2ccc([N+](=O)[O-])cc2)n[nH]1	none
